Source: PubChem BioAssay (several laboratories)
BCLXL inh: inhibitors of human Bcl-xL, primary screen, biochemical, fluorescence polarization, HTS; GST-Bcl-xL / FITC-Bim BH3 peptide fluorescence polarization; 320,000 tested, 0.7% active; inhibition, % at 10.9 µM; Bcl-2-like protein 1 (Homo sapiens), Q07817; AID 2129, 2009;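 active = inhibition above the mean of all tested compounds plus 3 SD, cutoff set per campaign, cut at about 30% in these data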;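 also: inhibitors lower millipolarization by displacing the labeled peptide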
MEX-5 binding: MEX-5 zinc finger RNA-binding disruptors – biochemical, C. elegans, fluorescence polarization, MLPCN library, primary screen. Zinc finger protein mex-5 (Caenorhabditis elegans), Q9XUB2. MEX-5/FITC-TCR2 RNA binding; active compounds read low. activity score (negative = inhibition of binding), % at 10 µM. 300,000 tested, 0.38% active;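 active = inhibition past about -25% in most replicates, and total fluorescence under double the plate's negative control median, limit read from the data; inconclusive = replicates evenly split on the limit, or fluorescence at least double controls; inactive = too little inhibition in most replicates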
GLD-1 TGE inh: GLD-1/TGE RNA complex disruptors, primary screen, biochemical, fluorescence polarization. Female germline-specific tumor suppressor gld-1 (Caenorhabditis elegans), Q17339. purified GLD-1 + fluorescein TGE RNA. inhibition, % at 5.96 µM. 320,000 tested, 0.44% active. AID 2280, 2010;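 active = percent inhibition above a per-plate cutoff, the plate mean of test compounds plus 3 SD, cut at about 30% in these data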
MCL1 BIM primary: inhibitors of MCL1 binding to BIM-BH3, primary screen, biochemical, fluorescence polarization. GST-MCL1 / FITC-Bim-BH3 fluorescence polarization. Induced myeloid leukemia cell differentiation protein Mcl-1 (Homo sapiens), Q07820. 320,000 tested, 0.68% active. inhibition, % at 10.9 µM;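 active = inhibition above the mean inhibition of all tested compounds plus 3 SD, set per campaign, cut at about 40% in these data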;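 also: higher means more loss of mP so more displacement of Bim peptide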
Target sequence (Q07820 whole entry, looked up): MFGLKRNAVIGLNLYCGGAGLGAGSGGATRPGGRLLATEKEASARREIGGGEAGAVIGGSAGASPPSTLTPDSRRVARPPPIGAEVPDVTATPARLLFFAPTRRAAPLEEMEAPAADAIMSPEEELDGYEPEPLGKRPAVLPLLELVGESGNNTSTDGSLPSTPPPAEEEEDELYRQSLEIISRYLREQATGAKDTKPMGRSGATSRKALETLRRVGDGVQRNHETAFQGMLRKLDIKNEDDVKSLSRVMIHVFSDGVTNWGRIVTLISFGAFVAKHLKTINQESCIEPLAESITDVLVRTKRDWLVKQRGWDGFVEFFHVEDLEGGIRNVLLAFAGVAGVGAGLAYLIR
EBV gp42 inh: Epstein-Barr virus gp42 inhibitors, primary screen, biochemical, uHTS, fluorescence polarization | Glycoprotein 42 (Epstein-Barr virus (strain AG876)), Q1HVG2 | Fluorescence polarization binding assay, mP read-out | inhibition, % (tested at 21.74 µM) | 220,000 tested, 0.42% active | AID 1085, 2008; in the data active = inhibition above about 50%
Target sequence (Q1HVG2 whole entry, looked up): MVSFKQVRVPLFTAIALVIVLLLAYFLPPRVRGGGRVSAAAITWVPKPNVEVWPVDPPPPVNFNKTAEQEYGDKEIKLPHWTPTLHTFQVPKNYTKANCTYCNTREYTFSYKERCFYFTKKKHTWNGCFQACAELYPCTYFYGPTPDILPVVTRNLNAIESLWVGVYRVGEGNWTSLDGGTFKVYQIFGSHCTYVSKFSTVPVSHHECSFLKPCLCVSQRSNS
E coli Lon inh: inhibitors of E. coli Lon protease, primary screen, biochemical, fluorescence polarization | purified E. coli Lon protease | inhibition, % at 7.94 µM | 360,000 tested, 0.42% active; in the data active = inhibition above about 13%, passing the limit was not always enough
A number is an active result; n = inactive; u = inconclusive; x = no result given. In the library only some 1.5% were active in any assay of this set; here they are far more common.

SMILES	BCLXL inh	MEX-5 binding	GLD-1 TGE inh	MCL1 BIM primary	EBV gp42 inh	E coli Lon inh
CCN(CC)CCCNc1cc(C)c(C#N)c2nc3ccccc3n12	x	x	x	x	x	n
CCCCN1C(=O)/C(=C2/Sc3ccccc3N2C)S/C1=N\c1ncn[nH]1	n	-69.2	n	n	n	n
Cc1ccc(OCCNC(=O)c2ccc3ccccc3n2)cc1	n	n	n	n	x	n
COc1cccc(/C=C/C(=O)OCC(=O)c2c(N)n(C)c(=O)n(C)c2=O)c1	n	x	n	n	x	n
Cc1ccc(NC(=O)CCS(=O)(=O)c2cc3c(cc2Cl)NC(=O)CO3)cc1	n	-26.5	n	n	x	n
Cc1ccc(C2=NN(C(=O)CN3CCN(C4CCS(=O)(=O)C4)CC3)C(c3ccco3)C2)cc1 (stereo unspecified)	n	x	n	n	x	n
CN(C)c1cccc2c1c(NS(=O)(=O)c1cn(C)cn1)nn2C	n	-29.9	n	n	x	n
N=c1oc2ccccc2cc1-c1nc(-c2ccccc2)cs1	n	n	n	n	n	n
CCOC(=O)C1CCCN(c2nc3ccccc3nc2C(C#N)C(=O)OCC)C1 (stereo unspecified)	n	n	n	n	n	n
CC(=O)Oc1oc(-c2ccccc2)nc1C=Nc1ccc(N(C)C)cc1	n	-33.0	n	n	n	n
NS(=O)(=O)c1ccc(NC(=S)NNC(=O)CCC(=O)Nc2ccccc2Cl)cc1	n	-30.7	n	n	x	n
Nn1c(Cc2ccccc2F)nnc1SCC(=O)N1CC(=O)Nc2ccccc21	n	n	n	n	60.0	n
Cc1cccc(CNC(=O)C2CCC(=O)N(C3CC3)C2)c1 (stereo unspecified)	n	n	n	n	x	n
COc1cc(NCCC(=O)c2cccs2)c(OC)cc1Cl	n	n	n	n	n	n
Cc1ccccc1NN=Nc1nc2c([nH]1)c(=O)n(C)c(=O)n2C	n	x	n	n	n	n
CCOC(=O)C1=C(C)OC(N)=C(C#N)C1c1ccccc1 (stereo unspecified)	n	n	n	n	n	n
Cc1ccc(OCC(=O)NC(=S)Nc2ccc(Br)cn2)cc1	n	n	n	n	n	n
O=C(c1ccc(C(=O)N2CCCc3ccccc32)s1)N1CCCc2ccccc21	n	n	n	n	n	n
Cc1cccn2c(=O)c3cc(C#N)c(=NC(=O)c4ccccc4)n(Cc4ccco4)c3nc12	34.7	n	n	n	x	n
O=C(NCc1nnnn1-c1ccc(Cl)cc1)c1ccc(Br)o1	n	n	n	n	x	n
COc1cccc(C(=S)N2CCOCC2)c1OS(=O)(=O)c1ccc(Cl)cc1	n	n	n	n	x	n
CCOc1cccc(/C=C(/C#N)c2nc3ccccc3[nH]2)c1OCC(=O)O	n	n	n	n	x	n
CC(C)CN(C(=O)CCCSc1nc2ccccc2[nH]1)c1c(N)n(Cc2ccccc2)c(=O)[nH]c1=O	n	n	n	n	x	n
Cc1nnc2c3ccccc3c(-c3ccc(O)cc3)nn12	n	n	n	n	n	n
O=C(COc1coc(CN2CCN(c3cccc(Cl)c3)CC2)cc1=O)NC1CCCC1	n	n	n	n	x	n
SMILES	BCLXL inh	MEX-5 binding	GLD-1 TGE inh	MCL1 BIM primary	EBV gp42 inh	E coli Lon inh
COC(=O)CCC(=O)OC1(C)C(=O)C2=CN(CCCOC(C)C)C(c3ccc(OC)cc3)=CC2=C(Br)C1=O (stereo unspecified)	42	u	n	45	n	n
C/C(=C\c1ccc2c(c1)OCO2)C1Nc2cccc3cccc(c23)N1	n	x	n	n	x	n
CCCCc1cn([C@@H](CCCCN)C(=O)N2CCNCC2)nn1	39	-29	n	n	n	n
O=C(N/N=C/c1cc(Br)cc(Br)c1O)c1ccncc1	33.1	n	31.0	45.1	n	x
Cc1cc(-c2nnnn2-c2cc(Cl)cc(Cl)c2)no1	n	n	n	n	n	n
CC(C)Oc1ccc(S(=O)(=O)N2CCOCC2)cc1NC(=O)C1=NN(c2ccccc2)C(=O)CC1	x	x	x	x	x	n
CCN1/C(=C2\SC(=S)N(Cc3ccccc3)C2=O)Sc2ccccc21	n	-26	n	n	53	n
COc1cccc(-n2ccnc2SCC(=O)Nc2nccs2)c1	n	n	104.2	n	n	n
CCOC1(OCC)N=C(N)C2(C#N)C(c3ccc(NC(C)=O)cc3)C12C#N (stereo unspecified)	n	-27	n	n	n	n
CCOC(=O)c1cc(-c2ccccc2)sc1NC(=S)Nc1cc(C)ccn1	n	-57.4	n	n	n	n
C/C(=N\NC(=O)c1nnn(-c2nonc2N)c1-c1cccs1)c1cccc(O)c1	n	-63	n	n	x	n
COc1cc(/C=C2\SC(=O)N(c3ccc(Cl)cc3)C2=O)cc([N+](=O)[O-])c1O	x	x	x	x	100	n
Cc1csc(NC(=O)c2cc(C)nc3ccccc23)n1	n	n	n	n	n	n
O=C(NNC(=O)c1ccccc1[N+](=O)[O-])c1cnccn1	n	-65	n	n	n	n
COc1ccc(C(=O)n2cnnc2N)cc1	n	n	n	n	n	n
CC(=O)c1ccc(NC(=O)C2Cc3ccccc3CN2C(=O)c2ccccc2)cc1 (stereo unspecified)	n	n	n	n	n	n
N#CCN1CCC(c2cc(-c3ccco3)n[nH]2)CC1	38	n	n	n	n	x
O=C(CSc1nc2ccccc2n1CCc1ccccc1)c1ccc(O)c(O)c1	x	x	x	x	72	n
CCc1ccc(/C=C2\Oc3c(ccc(O)c3CN3CCN(C)CC3)C2=O)cc1	42	x	n	n	n	n
COc1ccc(NC(=O)CSc2nc3c(c(-c4cccs4)c2C#N)CN(C)CC3)cc1OC	42	n	n	n	57	n
O=C(c1ccccc1)[C@@H]1[C@@H](C(=O)c2ccc(F)cc2)[C@@]2(C(=O)Nc3ccccc32)[C@H]2c3ccccc3C=CN12	33	n	n	n	n	n
O=C1Nc2ccccc2SC1=Cc1ccccc1	x	x	x	x	x	n
CCN1/C(=C/C=C/C=C/C=C/c2sc3ccccc3[n+]2CC)Sc2ccccc21	n	n	n	n	x	n
